Where “and” joins values, the source holds several entries; their conditions need not be identical. Identical values can stand only once. Counter-ions that a name gives are not always drawn. Hit rate of the full screen: of about 5,800 compounds, about 620 (11%) showed activity. The entries come from a sample that favours actives as a whole. A number with no mark means an inactive call.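 Rule for the calls: active = score above a cut-off or among the top three wells of a plate; in these data no inactive exceeds 0.85.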
Test system: primary human hepatic stellate cells (donor 1)
Assay: scaled lipid accumulation score (0 = DMSO-like, 1 = nortriptyline-like); higher = stronger HSC inactivation (lipid re-accumulation), active = hit call of the paper
Settings: 48 h
[1] = library stock concentration: 3.33 mM
[2] = library stock concentration: 1 mM
[3] = library stock concentration: 10 mM

CN1CCC2=C[C@H](O)[C@H]3OC(=O)c4cc5c(cc4[C@H]3[C@@H]21)OCO5 [Hippeastrine hydrobromide]
scaled lipid accumulation score: ≤ 0

O=S(=O)(c1c(O)c(Cl)cc(Cl)c1Cl)c1c(O)c(Cl)cc(Cl)c1Cl [p38 MAP Kinase Inhibitor IV]
scaled lipid accumulation score [1]: ≤ 0

CCCCC/C=C\C/C=C\C/C=C\C/C=C\CCCC(=O)NCCS(=O)(=O)O [N-Arachidonoyl Taurine]
scaled lipid accumulation score [2]: 0.01

O=C1C2CCN(CC2)C1(CO)CO [listing 1 of 2 here]
scaled lipid accumulation score (library stock concentration: 27 mM): 0.911 (active)

O=C1C2CCN(CC2)C1(CO)CO [listing 2 of 2 here]
scaled lipid accumulation score [2]: ≤ 0 | scaled lipid accumulation score [3]: 0.045

CC(=O)C1=C(O)[C@@H]2[C@H]3c4c[nH]c5cccc(c45)C[C@H]3C(C)(C)N2C1=O [Cyclopiazonic acid]
scaled lipid accumulation score (library stock concentration: 14.9 mM): 0.019

CC(=O)C1=C(O)[C@@H]2[C@H]3c4c[nH]c5cccc(c45)C[C@H]3C(C)(C)N2C1=O [Cyclopiazonic Acid]
scaled lipid accumulation score [3]: 0.021

BrC1C(Br)C(Br)C(Br)C(Br)C1Br (stereo unspecified) [1,2,3,4,5,6-Hexabromocyclohexane]
scaled lipid accumulation score [3]: ≤ -0.001

CC1=C2C[C@H]3[C@@H](CC=C4C[C@@H](O)CC[C@@]43C)[C@@H]2CC[C@]12O[C@@H]1C[C@H](C)CN[C@H]1[C@H]2C [Cyclopamine]
scaled lipid accumulation score (library stock concentration: 12.1 mM): 0.19

COC(=O)/C=C/C(=O)N[C@@H]1CC[C@@]2(O)[C@H]3Cc4ccc(O)c5c4[C@@]2(CCN3CC2CC2)[C@H]1O5
scaled lipid accumulation score [3]: 0.325

CC1=NCCc2c1[nH]c1cc(O)ccc21.Cl.O.O [Harmalol hydrochloride dihydrate]
scaled lipid accumulation score: 0.979 (active)

COc1ccc2c3c([nH]c2c1)C(C)=NCC3 [Harmaline hydrochloride dihydrate]
scaled lipid accumulation score: 0.371

COc1ccc2c3c([nH]c2c1)C(C)=NCC3 [Harmaline]
scaled lipid accumulation score [3]: 0.389

CC1=NCCc2c1[nH]c1cc(O)ccc21 [Harmalol hydrochloride]
scaled lipid accumulation score [3]: ≤ 0

COC1=C[C@@H]2C3=C([C@@H]2C1=O)[C@@H](NC(C)=O)CCc1cc(OC)c(OC)c(OC)c13 [Lumicolchicine gamma]
scaled lipid accumulation score: ≤ 0

c1ccc(C2CNCc3ccccc32)cc1 (stereo unspecified) [4-Phenyl-1,2,3,4-tetrahydroisoquinoline hydrochloride]
scaled lipid accumulation score [3]: 0.217

Clc1ccc(C(OCCN2CCCCC2)c2ccccc2)cc1 (stereo unspecified) [Cloperastine hydrochloride]
scaled lipid accumulation score: 0.488 | scaled lipid accumulation score [3]: 0.544

Fc1ccc(C(OCCN2CCN(CCCc3ccccc3)CC2)c2ccc(F)cc2)cc1
scaled lipid accumulation score [3]: ≤ -0.061

Cl.Cl.Fc1ccc(C(OCCN2CCN(CCCc3ccccc3)CC2)c2ccc(F)cc2)cc1 [listing 1 of 2 here]
scaled lipid accumulation score: 0.864 (active)

Cl.Cl.Fc1ccc(C(OCCN2CCN(CCCc3ccccc3)CC2)c2ccc(F)cc2)cc1 [listing 2 of 2 here]
scaled lipid accumulation score [3]: 0.942 (active)

c1ccc(CCCN2CCN(CCOC(c3ccccc3)c3ccccc3)CC2)cc1
scaled lipid accumulation score [3]: ≤ -0.07 and 0.566

Fc1ccc(C(OCCN2CCN(C/C=C/c3ccccc3)CC2)c2ccc(F)cc2)cc1
scaled lipid accumulation score [3]: 0.507

CC(N)Cc1cccc(C(F)(F)F)c1 (single isomer, unassigned; (+)) [(+)-Norfenfluramine hydrochloride]
scaled lipid accumulation score [3]: 0.072

CC(=O)[O][Hg][c]1ccccc1 [Phenylmercuric acetate]
scaled lipid accumulation score (library stock concentration: 5.9 mM): 0.512 | scaled lipid accumulation score [3]: 0.358

O=[N+]([O-])OCC(CO[N+](=O)[O-])O[N+](=O)[O-] [Nitroglycerin]
scaled lipid accumulation score (library stock concentration: 8.8 mM): 0.395

CCCCC/C=C\C/C=C\C/C=C\C/C=C\CCCC(=O)NCCc1ccc(O)c(O)c1 [N-Arachidonoyl Dopamine]
scaled lipid accumulation score [2]: ≤ 0

CCCCC/C=C\C/C=C\C/C=C\C/C=C\CCCC(=O)N[C@H](C)COP(=O)(O)O [R-1 Methanandamide Phosphate]
scaled lipid accumulation score [2]: ≤ 0

Cc1[nH]c2ccc(Cl)cc2c1C1=CCNCC1.Cl
scaled lipid accumulation score [3]: 1.1 (active)

C#CCOC(=O)C1=CCCN(C)C1 [Arecaidine propargyl ester tosylate]
scaled lipid accumulation score [3]: ≤ 0

C#CCOC(=O)C1=CCCN(C)C1 [Arecaidine propargyl ester hydrobromide]
scaled lipid accumulation score [3]: ≤ 0

C[C@]12CCC(=O)C=C1CC[C@@H]1[C@@H]2CC[C@@]2(C)[C@H]1CC[C@]2(C)O [Methyltestosterone]
scaled lipid accumulation score [3]: 0.073

COc1ccc2c(c1)[nH]c1c(C)nccc12.Cl [Harmine hydrochloride]
scaled lipid accumulation score: 0.89 (active)

Cc1nccc2c1[nH]c1ccccc12 [Harmane]
scaled lipid accumulation score [3]: 0.671

COc1ccc2c(c1)[nH]c1c(C)nccc12 [Harmine] [listing 1 of 2 here]
scaled lipid accumulation score (library stock concentration: 9.4 mM): 0.851 (active)

Cc1nccc2c1[nH]c1ccccc12 [Harmane hydrochloride]
scaled lipid accumulation score: 0.089

Cc1nccc2c1[nH]c1cc(O)ccc12 [Harmol hydrochloride]
scaled lipid accumulation score [3]: ≤ 0

COc1ccc2[nH]c3c(c2c1)CCN=C3C [Methoxy-6-harmalan]
scaled lipid accumulation score: 0.039

COc1ccc2c(c1)[nH]c1c(C)nccc12 [Harmine] [listing 2 of 2 here]
scaled lipid accumulation score [2]: 0.141 | scaled lipid accumulation score [3]: 0.762

Cc1onc(O)c1C[C@H](N)C(=O)O
scaled lipid accumulation score [3]: ≤ 0

CCCCC/C=C\C/C=C\C/C=C\C/C=C\CCCC(=O)Nc1ccc([N+](=O)[O-])cc1 [Arachidonoyl p-Nitroaniline]
scaled lipid accumulation score [2]: ≤ 0

c1cc2ccc(N3CCNCC3)cc2cn1 [7-piperazin-1-yl-Isoquinoline (hydrochloride)]
scaled lipid accumulation score [2]: ≤ 0

CCN1CCN(C(=O)Cc2ccc(Nc3ncc(F)c(Nc4ccc(C(=O)Nc5ccccc5Cl)cc4)n3)cc2)CC1 [Aurora A Inhibitor I] [listing 1 of 2 here]
scaled lipid accumulation score [3]: 1.24 (active)

CCN1CCN(C(=O)Cc2ccc(Nc3ncc(F)c(Nc4ccc(C(=O)Nc5ccccc5Cl)cc4)n3)cc2)CC1 [Aurora A Inhibitor I] [listing 2 of 2 here]
scaled lipid accumulation score [1]: 0.402

CCN1CCN(C(=O)Cc2ccc(Nc3ncc(F)c(Nc4ccc(C(=O)Nc5ccccc5Cl)cc4)n3)cc2)CC1
scaled lipid accumulation score (library stock concentration: 80 uM): ≤ 0 | scaled lipid accumulation score (library stock concentration: 400 uM): ≤ 0 | scaled lipid accumulation score (library stock concentration: 2 mM): 0.676 | scaled lipid accumulation score [3]: 0.801
